The values below come from PubChem BioAssay (NCI).

This is part of a sample that, as a whole, favours compounds with a hit. Of some 83,000 tested, about 20% had one in any assay.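 Plates (96-well) were seeded with cells, treated with compound at one concentration, and incubated for 48 hours before percent growth was determined.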 Values without a mark were called inactive. Active and inactive are the calls of the source. Rule for the calls: active = growth percent below 10; inactive = the rest.

Test systems include HCT-15 colon; HT29 colon; SNB-75 CNS; U251 CNS; PC-3 prostate; SK-MEL-5 melanoma; UACC-62 melanoma; LOX IMVI melanoma; SK-MEL-28 melanoma; SK-MEL-2 melanoma; EKVX NSCLC; SN12C renal; UO-31 renal; TK-10 renal; ACHN renal; CAKI-1 renal; A498 renal; CCRF-CEM leukemia; MOLT-4 leukemia.
What all share (assay): NCI-60 one-dose screen, 48 h (100 = growth as untreated, 0 = no growth, -100 = all killed)
Settings in all cases: 10 µM unless noted

For `COc1ccc(/C=C/C(=O)c2ccc(Nc3ccnc4cc(Cl)ccc34)cc2)cc1`, the growth with HCT-15 colon is 77.7%; in the assay on HT29 colon, 45%; in the assay with SNB-75 CNS, 102%; in the assay on U251 CNS, 84.9%; in the assay on PC-3 prostate, 75%; in the assay with SK-MEL-5 melanoma, 67.8%. The growth is 92.3% with UACC-62 melanoma; 89.8% in the assay on LOX IMVI melanoma; 118% in the assay on SK-MEL-28 melanoma; 64.1% with SK-MEL-2 melanoma; 85.8% in the assay with EKVX NSCLC; 97.8% in the assay with SN12C renal. The growth with UO-31 renal was 90%; in the assay with TK-10 renal, 141%; in the assay with ACHN renal, 98.8%; with CAKI-1 renal, 85.1%; with A498 renal, 115%; in the assay with CCRF-CEM leukemia it was -52.1% (active). Also, in the assay with MOLT-4 leukemia, the growth is 22.9%.

Consider `COc1ccc(-c2ccc(-c3ccc(C(=N)N)cc3)s2)cc1Cl`, for which the growth in the assay with HCT-15 colon is -70.3% (active); with HT29 colon it was 0.572% (active); in the assay with SNB-75 CNS, 100%; in the assay with U251 CNS, -62.4% (active); in the assay on PC-3 prostate it was -25% (active); with SK-MEL-5 melanoma, 87.7%. Also, the growth was 88.3% with UACC-62 melanoma; -76.7% (active) in the assay with LOX IMVI melanoma; 102% with SK-MEL-28 melanoma; 101% with SK-MEL-2 melanoma; 68.3% in the assay with EKVX NSCLC; -69.1% (active) with SN12C renal. Also, the growth in the assay on UO-31 renal was -47.6% (active); in the assay on TK-10 renal, 111%; in the assay on ACHN renal, -98.7% (active); in the assay with CAKI-1 renal it was -88.2% (active); in the assay with A498 renal it was 90.3%; with CCRF-CEM leukemia, -41.3% (active). Also, the growth in the assay with MOLT-4 leukemia was -50.1% (active).

On to `Oc1c(I)cc(I)cc1CNCCN(Cc1ccccn1)Cc1ccccn1`, for which the growth in the assay with HCT-15 colon was -30.4% (active); in the assay on HT29 colon it was -37% (active); in the assay on SNB-75 CNS, -57.2% (active); in the assay with U251 CNS, -29.1% (active); with PC-3 prostate it was -41% (active); with SK-MEL-5 melanoma it was -97% (active). The growth is -14.3% (active) in the assay on UACC-62 melanoma; -64.2% (active) in the assay on LOX IMVI melanoma; -14% (active) in the assay on SK-MEL-28 melanoma; -52.4% (active) in the assay on SK-MEL-2 melanoma; -10.3% (active) in the assay on EKVX NSCLC; 16% with SN12C renal. The growth was -89.4% (active) in the assay with UO-31 renal; -91.5% (active) with TK-10 renal; -84% (active) in the assay on ACHN renal; -92.2% (active) in the assay on CAKI-1 renal; -88.2% (active) in the assay on A498 renal; -10.1% (active) in the assay on CCRF-CEM leukemia. Further, in the assay with MOLT-4 leukemia, the growth was -29.5% (active).

As for `Cc1cn(-c2cc(NC(=O)c3cccc(C#Cc4cccc5[nH]nc(N)c45)c3)cc(C(F)(F)F)c2)cn1`, the growth in the assay on HCT-15 colon is 25.8%; in the assay on HT29 colon, 18.4%; in the assay with SNB-75 CNS it was 48.1%; in the assay with U251 CNS, 43.7%; with PC-3 prostate, 20.9%; in the assay on SK-MEL-5 melanoma it was 34.5%. Also, the growth is 5.82% (active) in the assay with UACC-62 melanoma; 7.02% (active) in the assay on LOX IMVI melanoma; 23.5% in the assay on SK-MEL-28 melanoma; 22.5% in the assay with SK-MEL-2 melanoma; 56.7% in the assay with EKVX NSCLC; 29.9% with SN12C renal. Also, the growth in the assay with UO-31 renal is 9.11% (active); in the assay on TK-10 renal, 78.8%; in the assay with ACHN renal, 21.5%; in the assay with CAKI-1 renal, 75.7%; in the assay on A498 renal, 35.1%; in the assay with CCRF-CEM leukemia it was 15%. For the same compound, the growth with MOLT-4 leukemia was 20.7%.
